Rows were chosen to be rich in hits. Some 10% of all compounds tested hit in one or more screens of this group.
HPGD block: HPGD (human) dehydrogenase inhibition; purified HPGD, NADH fluorescence kinetic, PGE2 substrate; P15428; Potency, µM, for the others: at the highest dose activity change, negative = inhibition, usual class: inhibitors; 150,000 tested, 4.3% active; further: potency means the concentration at half of the fitted maximal effect
Target sequence (P15428 whole entry, looked up): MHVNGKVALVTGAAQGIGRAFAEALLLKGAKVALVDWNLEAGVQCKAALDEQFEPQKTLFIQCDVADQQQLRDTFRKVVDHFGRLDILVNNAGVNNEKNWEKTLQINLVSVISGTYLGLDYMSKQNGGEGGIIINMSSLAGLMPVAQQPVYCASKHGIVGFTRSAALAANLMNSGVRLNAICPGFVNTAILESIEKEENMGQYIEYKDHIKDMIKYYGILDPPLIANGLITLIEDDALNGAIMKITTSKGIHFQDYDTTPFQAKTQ
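20 nM HPGD preincubated 15 min at room temperature with compound in 50 mM Tris-HCl pH 8, 0.01% Tween 20. Started with 1 mM NAD+ and 30 uM prostaglandin E2; NADH fluorescence (360/450 nm) read 5 times over 30-s intervals, last minus first.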
ALDH1A1 inh: ALDH1A1 (human) enzyme inhibition; 220,000 tested, 7.3% active; P00352; Potency, µM (top dose mostly 75.3 µM), for the others: top-dose activity, negative = inhibition, usual class: inhibitors; Purified ALDH1A1, NADH fluorescence, propionaldehyde substrate;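 further: potency means the concentration at half of the fitted maximal effect; plate controls were no enzyme wells and a reference inhibitor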
Target sequence (P00352 whole entry, looked up): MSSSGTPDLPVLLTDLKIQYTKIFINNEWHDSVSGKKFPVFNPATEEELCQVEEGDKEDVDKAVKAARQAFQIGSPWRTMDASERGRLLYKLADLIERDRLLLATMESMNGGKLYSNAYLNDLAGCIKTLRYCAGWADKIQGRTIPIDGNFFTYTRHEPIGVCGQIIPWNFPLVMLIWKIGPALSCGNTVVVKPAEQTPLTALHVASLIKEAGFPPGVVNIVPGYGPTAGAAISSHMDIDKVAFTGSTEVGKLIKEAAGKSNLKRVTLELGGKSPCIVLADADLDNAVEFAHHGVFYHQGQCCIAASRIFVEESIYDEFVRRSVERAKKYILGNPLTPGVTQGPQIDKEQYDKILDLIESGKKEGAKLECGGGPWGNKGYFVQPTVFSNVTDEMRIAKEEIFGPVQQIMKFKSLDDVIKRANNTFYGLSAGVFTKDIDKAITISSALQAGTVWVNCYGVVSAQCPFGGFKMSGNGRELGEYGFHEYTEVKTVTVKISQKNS
PNC inhibitor: blocks assembly of the perinucleolar compartment | PC3M PTB-GFP, PNC prevalence imaging, 16 h; hits give low values | activity change (PNC), negative = inhibition, % at 10 µM | 140,000 tested, 3.1% active | AID 2417;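 active means readout at or below -70, meaning at least 70% loss of cells showing the perinucleolar compartment, a nuclear body marking cancer cells; inconclusive means readout between -30 and a set limit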;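 further: plate controls were DMSO wells for no effect and camptothecin positive control wells for full effect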
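PC3M cells stably expressing PTB-GFP, 750–1000 cells/well, treated 16 h at 37 °C with compound (23 nl of library stock), in duplicate. After paraformaldehyde fixation and Hoechst stain, imaged at 20x; PNC prevalence scored by image analysis.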
Luc counter: counter-screen: inhibitors of Kinase-Glo firefly luciferase; AID 1379; Kinase-Glo luciferase, ATP luminescence, 8 min; 200,000 tested, 0.28% active; Potency, µM (top dose mostly 38.3 µM), for inactives: at the top dose activity change, negative = inhibition, most hits filed as inhibitors; active means well fitted inhibition curve with a large enough effect; inconclusive means small, poorly fitted or top-dose-only effect; further: potency means the concentration at half of the fitted maximal effect; nearly all actives have a fitted effect of over 60% in size
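Inhibition of Kinase-Glo luciferase light generation was assessed at 10 uM ATP in pH 7.2 imidazole buffer, with luminescence measured after eight minutes at ambient temperature.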
Lamin A splicing: modulators of lamin A splicing | HeLa LMNA splicing GFP/RFP minigene ratio, 48 h | Potency, µM (highest dose often 46.1 µM), for the others: at the highest dose ratio change, negative = inhibition, most hits filed as inhibitors | 200,000 tested, 0.01% active; active means well fitted inhibition curve with a large enough effect in the signal ratio, with a control signal flat, not every such curve was filed as active; inconclusive means small, poorly fitted or top-dose-only effect, or effect the other way, or a change in a side signal; the % refers to the signal ratio; further: potency means the concentration at half of the fitted maximal effect
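S3 HeLa cells stably expressing lamin A-EGFP splicing minigene plus DsRed2, 600 cells/well, 48 h compound exposure at 37C. Laser-scanning cytometry; analysed as GFP (500-530 nm)/RFP (575-640 nm) total intensity ratio; 0.5% DMSO vehicle.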
* = called active by the depositor; ? = inconclusive; . = no result given; [ ] = dose if it differs, or a comment. Unless noted, the call rests on the fitted dose curve; in most records, active means well fitted inhibition curve with a large enough effect (not every such curve was filed as active); inconclusive means small, poorly fitted or top-dose-only effect, or another doubt; inactive means no such curve, though single readings can be large or run the other way. Unless noted, on the % scale 0 is the no-effect control and ±100 the full control effect.

SMILES	HPGD block	ALDH1A1 inh	PNC inhibitor	Luc counter	Lamin A splicing
Cc1cc(C(=O)O)ccc1-n1c(C)cc(C=C2C(=O)c3ccccc3C2=O)c1C	.	10µM*	.	.	.
Cc1nnc(SCC(=O)N2CCN(C(=O)c3ccco3)CC2)n1-c1ccccc1	.	28.2µM*	.	-3.0%	.
O=C(CC1Sc2ccccc2NC1=O)Nc1cccnc1 (centres undefined)	-5.6%	5.4%	51.3	4.2%	-2.0%
COc1cc2cc(C)c(SCC(=O)N3CCOCC3)nc2cc1OC	.	-7.1%	-13.0	.	-1.4%
Cn1c(=O)[nH]c(=O)c2c1nc(N1CCCC1)n2CCCSc1nnnn1-c1ccccc1	-11.9%	11.2µM*	10.3	1.5%	?
COc1ccc(-c2nc3sc(CCNC(=O)C(=O)Nc4cccc(NC(C)=O)c4)c(C)n3n2)cc1	.	.	.	.	27.9%[46 µM]
COc1cccc(C(=O)N2CCN(Cc3ccccc3[N+](=O)[O-])CC2)c1	0.7%	?	?	2.0%	-4.7%
CC(=O)c1ccc(NC(=O)Nc2ccc(NS(=O)(=O)c3ccc(C)cc3)cc2)cc1	.	?	1.6	.	?
CCOc1ccc(-c2nnn(CC(=O)c3ccc4c(c3)OCCO4)n2)cc1	-24.9%	?	10.0	-0.2%	?
CN1CCN(c2ncc3nc(CCc4ccccc4)c(=O)n(Cc4ccc(F)cc4)c3n2)CC1	?	?	.	-2.0%	.
O=C(O)c1ccc(/C=C2\SC(=Nc3ccccc3)N(c3ccccc3)C2=O)cc1	.	15.8µM*	.	1.6%	.
O=C(OCC(=O)N1CCCC1)c1ccccc1OCc1ccccc1	0.7%	0.2%	28.1	-1.7%	-9.4%
CCOc1ccc(NS(=O)(=O)c2ccc3c(c2)CCCN3C(=O)C2CCC2)cc1	.	.	.	.	10.4%[46 µM]
CCOC(=O)c1cc(-c2ccccc2)n(CC(=O)N(C)c2ccc(OC)cc2)c1C	.	.	.	.	4.6%[46 µM]
COc1ccc(O)c(/C=N/n2c(-c3ccco3)csc2=Nc2cccnc2)c1	-7.3%	-1.8%	66.0	-1.1%	-4.3%
O=C(c1ccco1)N1CCN(c2nc3ccsc3c(=O)s2)CC1	?	12.6µM*	-10.3	4.2%	-2.3%
Cc1cccc(C)c1OCc1nc2ccccc2c(=O)n1/N=C/c1ccc(OCC(=O)O)cc1	-21.0%	14.1µM*	-26.4	0.3%	11.5%
CCN(CC)c1ccc(CNS(=O)(=O)c2cc3c(cc2C)NC(=O)CO3)cc1	.	.	.	.	-18.3%[46 µM]
O=S(=O)(NCCSc1nnnn1-c1ccccc1)c1cccs1	-10.0%	12.6µM*	-10.5	-0.6%	-8.2%
Cc1ccc(NC(=S)Nc2cccc3cnccc23)c(C)c1	.	17.8µM*	.	-1.2%	?
CCOc1ccc(OCCCN(C)C)cc1	-6.6%	14.1µM*	?	19.4%	4.9%
Cc1ccc(-c2nc(N/N=C/c3ccncc3)c3ccccc3n2)cc1	-23.9%	?	-83.3*	2.24µM*	-8.8%
CC1(C)O[C@H]2[C@@H](O1)[C@@H](On1nnc3ccc(Cl)cc31)O[C@@H]2[C@@H]1COC(C)(C)O1	-5.7%	-6.5%[13.5 µM]	.	-3.8%[7.66 µM]	.
Cc1ccc(-n2[nH]c(=O)c3cccnc32)cc1	15.8µM*	4.2%	35.5	-2.7%	0.9%
O=C(Nc1ccccc1)c1ccc(Cc2nc3ccccc3[nH]2)cc1	-2.6%	0.8%	.	-0.8%	.
SMILES	HPGD block	ALDH1A1 inh	PNC inhibitor	Luc counter	Lamin A splicing
COc1cccc(NC(=S)NCc2ccc3c(c2)cc(C)n3C)c1	.	-4.6%	.	1.8%	.
O=C(COC(=O)c1cccc(S(=O)(=O)NCc2ccccc2)c1)c1ccccc1	20µM*	-11.0%	57.2	3.4%	?
COc1cccc(C(=O)NC(=S)Nn2cnnc2)c1OC	.	7.94µM*	.	1.5%	-9.5%[46 µM]
COc1ccccc1NC(=O)c1ccc(-c2nn(C)c(=O)c3ccccc23)cc1	.	6.3%	.	-0.4%	?
O=C(NCc1cccc(F)c1)C1CCN(S(=O)(=O)Cc2ccccc2)CC1	-2.7%	5.2%	-25.1	0.7%	3.9%
O=C1Cc2cc(S(=O)(=O)N3CCCCC3)cc3c2N1CCC3	.	.	.	.	10.0%[46 µM]
CCn1c(SCC(=O)N/N=C/c2ccc(C)o2)nnc1-c1ccccc1	?	11.2µM*	39.7	6.2%	-1.9%
Cc1ccc(CN2CCN(CCCc3ccccc3)CC2CCO)cc1 (centres undefined)	.	28.2µM*	.	3.9%	-22.7%[46 µM]
N#CCCn1c(=O)c(-c2cc(F)cc(F)c2)nc2cnc(OCc3ccccc3)nc21	?	?	.	-3.1%	.
CCOC(=O)C1(C)/C(=N/Nc2ccccc2OC)C(=O)C(=O)N1c1ccccc1 (centres undefined)	.	23.8µM*	.	-12.2%	2.8%[46 µM]
Cc1ccc(-c2noc(C3CCCN(C(=O)c4ccccc4)C3)n2)o1 (centres undefined)	0.1%	14.1µM*	3.6	-4.9%	-9.9%
S=c1[nH]nc(-c2ccccn2)n1/N=C/c1ccccc1	?	-14.7%	?	0.6%	3.6%
COc1ccc(/C=N\NC(=O)CNC(=O)C(c2ccccc2)c2ccccc2)cc1[N+](=O)[O-]	-12.5%	11.2µM*	?	1.3%	?
COC(=O)N1[C@H](Cc2ccccc2)C=C[C@]1(C)C(=O)O	-13.7%	-10.0%	71.1	4.6%	0.4%
COc1cc(NC(=S)NC(=O)c2cc(C)cc(C)c2)ccc1NC(=O)c1cccs1	-17.5%	14.1µM*	12.5	1.8%	-10.1%
CCOC(=O)c1sc(Nc2ccccc2)nc1C	?	-11.0%	36.4	-3.0%	31.4%
Cc1ccc(CCNC(=O)C23C[C@H]4C[C@@H](C2)CC(n2nnc(C)n2)(C4)C3)cc1	.	5.1%	.	2.9%	-6.9%[46 µM]
O=C(O)COc1ccc(C(=O)c2ccccc2)cc1	.	1.1%	.	.	.
O=S(=O)(Cc1ccccc1)c1cnc2ccccc2n1	25.1µM*	?	-28.7	-5.0%	?
CCC1(c2ccccc2)NC(=S)N(c2ccc(C)cc2)N1 (centres undefined)	.	?	.	-0.7%	.
CCOc1cc(C(=S)N2CCOCC2)ccc1OS(=O)(=O)c1ccccc1[N+](=O)[O-]	15.8µM*	-0.9%	?	-1.5%	?
O=C(/C(=N\Nc1ccccc1)Sc1nnnn1-c1ccccc1)c1ccccc1	-16.0%	1.41µM*	-13.4	1.4%	14.7%
CN(C)c1ccc(CNC(=O)C2(C)C=CCN2C(=O)c2ccccc2)cc1 (centres undefined)	-17.1%	17.8µM*	.	-5.8%	.
CCC(Sc1nc2ccccc2c2nc(CCc3c(C)n[nH]c3C)nn12)C(=O)Nc1ccc(F)cc1 (centres undefined)	.	.	.	.	11.7%[46 µM]
Cc1ccc(-c2noc(CSc3nnnn3C3CCCCC3)n2)cc1	-13.0%	14.1µM*	-16.6	1.7%	-4.6%
N#Cc1c(/N=C/c2ccc(Br)s2)sc2c1CCC2	-11.5%	?	-100.0*	-0.3%	0.5%
C=CCn1c(=O)n(CC=C)c(=O)n(CC=C)c1=O	-2.1%	-7.9%	.	.	.
COc1ccccc1/C=C\C=N\n1c(C2CCCCC2)n[nH]c1=S	14.1µM*	?	7.4	1.7%	-2.1%[0.0737 µM]
Cc1nc(Nc2ccccc2)sc1-c1ccccc1	.	22.4µM*	217.8	.	?
